# PubChem BioAssay (NCI)
# The panel holds about 83,000 compounds, 20% with a hit somewhere; the sample as a whole holds those more often.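 Compound tested at a single concentration for 48 hours in 96-well plates; a percent growth value below 10 was scored as active.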 A number with no mark means an inactive call. The source made the active and inactive calls.
# What was measured:
# Assay in all cases: NCI-60 one-dose screen, 48 h (100 = growth as untreated, 0 = no growth, -100 = all killed)
# Details in all cases: 10 µM
# NCI-H23 lung = system: NCI-H23 lung
# NCI-H226 lung = system: NCI-H226 lung
# NCI-H322M lung = system: NCI-H322M lung
# HOP-62 NSCLC = system: HOP-62 NSCLC
# NCI-H460 lung = system: NCI-H460 lung
# HOP-92 NSCLC = system: HOP-92 NSCLC
# NCI-H522 lung = system: NCI-H522 lung
# A549/ATCC NSCLC = system: A549/ATCC NSCLC
# 786-0 renal = system: 786-0 renal
# COLO 205 colon = system: COLO 205 colon
SMILES,growth (NCI-H23 lung),growth (NCI-H226 lung),growth (NCI-H322M lung),growth (HOP-62 NSCLC),growth (NCI-H460 lung),growth (HOP-92 NSCLC),growth (NCI-H522 lung),growth (A549/ATCC NSCLC),growth (786-0 renal),growth (COLO 205 colon)
O=C(c1ccc(O)cc1)C1[C@H](c2ccccc2Br)[C@@H](c2ccccc2)NC12C(=O)Nc1ccc(Br)cc12 (stereo not given in full),46.4%,36.5%,55.6%,53.2%,31.1%,53.3%,0.143% (active),34.4%,47.8%,29.7%
CCN(CC)CCOc1ccc(C(=C(C)c2ccccc2)c2ccc(OCCN(CC)CC)cc2)cc1,19.9%,71%,31.1%,-44.3% (active),4.41% (active),-21.3% (active),3.11% (active),15.2%,-51.6% (active),-88.2% (active)
Cc1noc2c(Cc3ccccc3)nn(CC(=O)N/N=C/c3ccc(F)cc3)c(=O)c12,78.4%,29%,84.6%,14.7%,28.9%,-12.7% (active),85.8%,45.3%,-2.13% (active),72.5%
O=C1Nc2cc(Cl)ccc2/C1=C/c1cccc(OCc2ccc(Br)cc2F)c1,28.5%,37.4%,54%,11.1%,0.927% (active),6.98% (active),-2.73% (active),29.7%,17.9%,3.13% (active)
O=C(CSc1nnc(-c2ccc3nc(-c4ccccc4)[nH]c3c2)o1)Nc1ccc(Br)cc1,54.2%,80.2%,86.3%,92.2%,6.71% (active),135%,61.2%,66.2%,66.7%,81.1%
COc1ccccc1[C@H]1C(C(=O)c2ccc(O)cc2)C2(N[C@@H]1c1ccccc1)C(=O)Nc1ccc(Br)cc12 (stereo not given in full),33.8%,48.1%,55.3%,51.3%,20.2%,51.8%,-7.87% (active),32.6%,26.9%,-5.4% (active)
Cc1ccc(/C=C(\C#N)n2nnc3c(F)cccc32)cc1,14.7%,16.8%,10.1%,17.8%,3.45% (active),-4.81% (active),1.65% (active),-3% (active),38.5%,-70.6% (active)
CC(C)C1=C[C@@]23CC[C@@H]4[C@](C)(CCC[C@]4(C)C(=O)NCc4ccccc4)[C@H]2C[C@@H]1[C@H]1C(=O)OC(=O)[C@H]13,23%,76.1%,102%,57.2%,17.6%,64.7%,17%,33.7%,70.5%,79.6%
CN(CCF)c1ccc(/C=C/C(=O)c2ccc(N)cc2O)cc1,93.2%,93.8%,78.8%,106%,71.9%,94%,67.5%,68.8%,90.5%,111%
CC(=O)Nc1ccc(-c2cn(-c3cccc(C(=O)Nc4cc(CN5CCOCC5)cc(C(F)(F)F)c4)c3)nn2)cn1,-92.6% (active),-74% (active),-94.3% (active),-64.1% (active),-65.3% (active),-77.5% (active),-53.2% (active),-74.7% (active),-86% (active),-91.5% (active)
CN1CCN(c2ccc(Nc3nc(NCCCNC(=O)c4ccc(F)cc4)c4sccc4n3)cc2)CC1,74.8%,81.2%,79.9%,92.5%,62.5%,56.8%,87.5%,56.3%,-4.91% (active),90.3%
CS(=O)(=O)Nc1ccc(-c2ccc3c(c2)ncn3-c2ccc(NC(=O)Nc3ccc(Cl)c(C(F)(F)F)c3)cc2)cc1,-70.3% (active),-51% (active),-42.9% (active),-87.1% (active),0.554% (active),-43.5% (active),-87.6% (active),-75.1% (active),-77.9% (active),-90.4% (active)
COc1ccc2[nH]c(O)c(N=NC(=O)c3cc(-c4ccc(C)cc4)nc4ccccc34)c2c1,86%,90.6%,102%,102%,95.8%,97.8%,99.5%,87.2%,97.2%,112%
Cc1cc(C)nc(/N=C(\N)Nc2ccc(S(=O)(=O)Nc3nc(C)cc(C)n3)cc2)n1,104%,102%,106%,104%,116%,117%,98.4%,106%,111%,120%
CN1CCN(Cc2ccc(NC(=O)c3cncc(C#Cc4cnc5ccc(N[C@@H]6CCOC6)nn45)c3)cc2C(F)(F)F)CC1,-81.3% (active),-94.9% (active),-99.2% (active),-75.5% (active),-30% (active),-82% (active),-71.6% (active),-56% (active),-77.4% (active),-65.5% (active)
O=C1Nc2ccc(Cl)cc2/C1=C/c1cccc(OCc2ccccn2)c1,15.4%,-21.3% (active),40.1%,52.1%,-16.2% (active),-6.11% (active),-75.5% (active),40.1%,-14.4% (active),-45.9% (active)
CNC(=O)c1cccc(N2CCc3c2ccc(NC(=O)Nc2ccc(N4CCN(C)CC4)c(C(F)(F)F)c2)c3F)c1,-85.6% (active),104%,-92% (active),-80% (active),-81% (active),-83% (active),-91.7% (active),-86% (active),-95.6% (active),92.7%
O=C(c1ccc(Cl)cc1)C1[C@H](c2ccc(Br)cc2)[C@@H](c2ccccc2)NC12C(=O)Nc1ccccc12 (stereo not given in full),-35.9% (active),-72.4% (active),19.9%,-18.9% (active),-33.8% (active),-18% (active),-4.55% (active),15%,-4.41% (active),-88.9% (active)
Cc1cccc2cc(-c3cc(-c4ccccc4)nc(=S)[nH]3)c(Cl)nc12,82.2%,90.5%,90.2%,97.4%,101%,73.2%,64.2%,95.9%,97.7%,123%
CN(C)c1ccc(/C=C/C(=O)c2ccc(NC(=O)CN3C(=O)NC(C)(c4ccccc4)C3=O)cc2)cc1 (stereo not given),66%,53.2%,88.8%,88.9%,73.7%,65.3%,78.3%,56.5%,29.8%,110%
Cc1ccc(CSc2nc(Cl)c(C#N)c(-c3ccc(F)cc3)n2)cc1,87.8%,53.5%,86.7%,96.4%,86.5%,54.6%,62.5%,66.5%,78.7%,77.3%
Cc1ccc(F)cc1N/C=c1\s/c(=C(\C#N)C(=O)Nc2ccccc2)n(-c2ccccc2)c1=O,58%,20.3%,81.8%,51.8%,71.7%,27.6%,74.7%,37.7%,34.6%,99%
COc1ccc(/C=N/N=C(\C)c2ccc3c(c2)Nc2ccccc2S3)cc1O,35.9%,49.2%,71.2%,80.1%,41.1%,74.1%,48.3%,63.9%,73.9%,99.9%
CN1C(=O)N(C)C2SC(N/N=C/c3cccs3)=NC21 (stereo not given),38.4%,68.2%,69.3%,37.7%,13.2%,55.6%,-14.6% (active),44.2%,37.3%,26.8%
COc1cccc(/C=C2\N=C(C)N(CCc3ccc(S(N)(=O)=O)cc3)C2=O)c1,102%,104%,96.5%,93.5%,105%,92.8%,94.5%,101%,90.4%,131%
CC(=O)c1ccc(NC(=O)NCn2c(=O)[nH]c3ccccc3c2=O)cc1,103%,87.3%,93.8%,96.3%,112%,79.5%,90.2%,97.7%,102%,109%
